# Assay outcomes as filed in PubChem BioAssay.
# CYP2C9 act – increases human cytochrome P450 2C9 activity; AID 1024; activation factor at 5 µM; recombinant CYP2C9, luciferin-H conversion, luminescence; stronger effect = higher value; factor 1 = untreated enzyme, 0 = blocked; 1.4% of 96,000 active; P11712;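 active = activation factor of 2 or more for CYP2C9 at a 5 µM dose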;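 also: 0 = sulfaphenazole-blocked wells and 1 = vehicle-only wells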
# CYP2C19 act – increases human CYP2C19 enzyme activity | recombinant CYP2C19, luciferin-H EGE luminescence; stronger effect = higher value; 0 = fully inhibited enzyme, 1 = untreated enzyme | activation factor at 5 µM | 96,000 tested, under 10 active;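 active = activation factor of at least 2 at 5 µM in the primary screen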;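 also: 0 = wells with 2.5 mM tranylcypromine and 1 = vehicle-only wells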
# Target sequence (P33261 whole entry, looked up): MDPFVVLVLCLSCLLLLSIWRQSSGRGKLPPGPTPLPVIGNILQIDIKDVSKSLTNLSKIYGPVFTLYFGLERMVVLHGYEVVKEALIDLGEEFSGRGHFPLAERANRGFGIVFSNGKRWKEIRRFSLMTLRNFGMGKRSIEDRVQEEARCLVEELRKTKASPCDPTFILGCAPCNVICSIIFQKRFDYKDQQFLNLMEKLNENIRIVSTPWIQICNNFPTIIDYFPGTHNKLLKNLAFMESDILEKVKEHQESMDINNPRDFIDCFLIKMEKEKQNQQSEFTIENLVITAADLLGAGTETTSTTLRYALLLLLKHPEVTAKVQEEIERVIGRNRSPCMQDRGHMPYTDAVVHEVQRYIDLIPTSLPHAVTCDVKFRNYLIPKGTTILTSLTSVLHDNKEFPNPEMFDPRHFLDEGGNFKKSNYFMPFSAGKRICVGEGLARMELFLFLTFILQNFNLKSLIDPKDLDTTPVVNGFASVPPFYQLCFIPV
# CYP2C19 inh – inhibitors of human CYP2C19. P33261. CYP2C19 Supersomes, luciferin-H EGE luminescence, 30 min. inhibition, % at 5 µM. 21% of 96,000 active. AID 778;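 active = CYP2C19 inhibition above a set limit at 5 µM in the primary screen, cut at about 50% in these data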;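 also: plate controls were negative control wells for no effect and 2.5 mM tranylcypromine positive control for full effect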
# sEH inh – blocks human soluble epoxide hydrolase activity | 0.34% of 91,000 active | AID 707 | inhibition, % at 2 µM | recombinant human sEH enzymatic activity assay; in the data active = inhibition above about 80%
# CYP2C9 inhib – inhibitors of human CYP2C9. P11712. CYP2C9 Supersomes, luciferin-H conversion, luminescence. inhibition, % at 5 µM. 20% of 96,000 active. AID 777;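 active = blocking of liver enzyme CYP2C9 beyond about 50% at 5 µM, limit read from the data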
# sEH act – soluble epoxide hydrolase (human) activation; P34913; purified human sEH enzymatic activity, activator screen; activation, % at 2 µM; 0.04% of 91,000 active; AID 717; in the data active = activation above about 37%
# * = called active by the depositor; nt = no result given. Shown are actives, neighbours in structure and some others; about 27% of the full set was active somewhere.
SMILES,CYP2C9 act,CYP2C19 act,CYP2C19 inh,sEH inh,CYP2C9 inhib,sEH act
O=C1C(Cl)=C(N2CCOCC2)C(=O)N1c1cccc(Cl)c1,0.6,0.1,85.2*,nt,43.8,nt
CSC1=N/C(=C\c2ccccc2)C(=O)N1C,0.9,1,2.3,-0.7,14.7,-0.5
COc1ccc(CN(CCN(C)C)Cc2ccccc2)c(OC)c1,0.8,0.2,81.5*,-4.3,23.4,6.1
COc1cccc(OC)c1NC(=O)CN1CCC(NC(=O)c2cccc(F)c2)CC1,nt,nt,nt,4.1,nt,0.1
CCCOc1ccc(C(=O)NNC(=S)NC(=O)c2cc(-c3ccc(Cl)cc3)nc3ccccc23)cc1,0.5,0.9,7.7,-8.4,50.0*,8.4
Cc1ncc(N=Nc2ccc(F)cc2)c(-c2ccc(Cl)cc2)n1,1.1,1,2.9,3.1,-6.4,-2.0
CCN1C2=NCCCN2c2cc(C)c(C)cc21,1.1,1.1,-13.6,-12.1,-10.0,12.0
O=C1C(Nc2ccccc2)=C(N2CCCCC2)C(=O)c2ccccc21,0.5,0.3,67.8*,8.9,49.8,-10.5
CCCCS/C(N)=N/N=C/c1ccccc1O,0.2,0.1,87.7*,0.4,82.4*,0.5
Cc1ccc2nc(NC(=O)CNS(=O)(=O)c3ccc(Br)s3)sc2c1,0.4,0.8,20.8,nt,62.8*,nt
CS(=O)(=O)N(CC(=O)N1CCCC1)c1cccc(Cl)c1,0.9,0.4,56.8*,nt,6.4,nt
O=C(CCn1c(=O)c2ccccc2n(CC(=O)NCCC2=CCCCC2)c1=O)NCc1ccco1,0.7,1,2.2,6.7,34.9,-3.4
OCCCc1nc2n(n1)C(c1ccccc1)C=C(c1ccccc1)N2 (centres undefined),1,1,-1.3,-3.2,-1.9,6.9
O=C(CSc1nc2ccccc2s1)c1cc2ccccc2o1,1.3,0.9,12.1,7.6,-25.7,-5.8
CCOC(=O)CN1C(=O)C(O)(C2CCc3ccccc3C2=O)c2ccccc21 (centres undefined),0.8,0.3,73.1*,-6.5,15.2,6.2
COc1ccc(OC)c2sc(NC(=O)C3CC3)nc12,0.4,0.7,30.7,4.2,57.1*,-5.4
CCC(C)NC(=O)CSc1nc2ccsc2c(=O)n1-c1ccc(OC)cc1 (centres undefined),0.9,1,2.9,-11.3,7.4,14.5
CCn1c(=O)c(C(=O)NCCc2ccccc2)c(O)c2ccccc21,0.8,0.5,50.1*,5.0,19.9,-5.7
CCOc1ccc(C(C)(C)C)cc1S(=O)(=O)N1CC(C)OC(C)C1 (centres undefined),0.4,0.2,79.2*,6.1,63.0*,-2.5
CC(=O)C(Sc1nc(N2CCOCC2)nc(N2CCOCC2)n1)C(=O)Nc1ccccc1 (centres undefined),0.4,0.8,20.7,-9.4,55.3*,9.4
COc1cccc(=O)c2c(C)n(-c3cc(C)cc(C)c3)c(C)c12,0.2,0.2,82.3*,-7.5,82.4*,8.2
Cc1cc(C(=O)OCn2nnc3ccccc3c2=O)c(C)n1-c1ccccc1,0.2,0.2,77.5*,9.7,84.4*,-9.6
O=C(c1ccc(Br)cc1)C1CCc2occc2C1=O (centres undefined),0.3,0,97.1*,-3.8,65.8*,2.4
CCOC(=O)CSc1nnc(CSc2nc(C)cc(C)n2)n1Cc1ccco1,0.8,0.5,46.7,nt,21.4,nt
CCC(C)NC(=O)CSc1nnc(-c2cc(-c3cccs3)nc3ccccc23)o1 (centres undefined),0,0.2,75.1*,3.9,97.6*,-9.2
SMILES,CYP2C9 act,CYP2C19 act,CYP2C19 inh,sEH inh,CYP2C9 inhib,sEH act
CCOC(=O)C1CCCN(c2c(NCCc3ccc(S(N)(=O)=O)cc3)c(=O)c2=O)C1 (centres undefined),1,1.1,-7.8,nt,3.2,nt
Cc1ccc(-n2c(-c3ccccc3)nnc2-c2cccs2)cc1,nt,nt,nt,3.5,nt,-3.9
O=C(CN(C1CCCCC1)S(=O)(=O)c1ccccc1)NCc1cccnc1,nt,nt,nt,8.4,nt,-10.2
N#Cc1c(NCc2ccccc2)ccnc1NCc1cccnc1,0.4,0,98.6*,-6.1,56.3*,4.1
Cc1ccc(NC2OC(C(O)CO)C(O)C2O)cc1[N+](=O)[O-] (centres undefined),1.1,1.2,-16.9,-17.5,-8.1,14.3
CCc1nnc(NC(=O)CN2CCN(c3ccc(Cl)cc3)CC2)s1,nt,nt,nt,2.6,nt,1.2
O=C(O)C=C1CCN(c2ncc(C(F)(F)F)cc2Cl)CC1,nt,nt,nt,-3.8,nt,4.5
FC(F)(F)c1cnc(Nc2ccc(N3CCOCC3)cc2)c(Cl)c1,1.6,0.6,40.3,-10.4,-62.8,8.8
CCOC(=O)c1c(-c2cccs2)csc1NC(C)=O,nt,nt,nt,-6.1,nt,7.7
COc1cc(CO)cc(Br)c1OCc1cccnc1,2.1*,0.2,80.4*,nt,-109.4,nt
CS(=O)(=O)N(CC(=O)N1CCCCCC1)c1ccc(Br)cc1,0.6,0.2,76.8*,3.4,36.7,-4.5
CC1CCCCN1C(=O)CSc1ccc(-c2ccc(F)cc2)nn1 (centres undefined),0.7,0.4,60.9*,0.1,34.9,-0.6
CCN1C(=O)C(C(=O)Nc2ccc(OC)cc2)C2CC1(C)Oc1ccccc12 (centres undefined),0.5,0.8,16.1,7.3,53.5*,-2.6
O=C(Nc1ccc(N2CCN(C(=O)c3ccco3)CC2)c(Cl)c1)c1cccs1,0.5,0.7,32.1,34.6,47.9,-31.3
C=CCn1c(SCC(=O)Nc2ccc(C)cc2C)nnc1-c1cccnc1,0.1,0.6,44.9,13.9,86.9*,-13.1
CC(CC(C)C(=O)Nc1ccccc1C(C)(C)C)C(=O)O (centres undefined),nt,nt,nt,-10.5,nt,12.9
COc1ccc(N2CCC(CNS(=O)(=O)c3cccc(C(F)(F)F)c3)C2)cc1 (centres undefined),0.7,0.7,26.1,-5.4,34.6,9.2
CN(Cc1ccccc1)C(=O)CN(c1ccc(F)cc1)S(=O)(=O)c1ccc2c(c1)OCCO2,nt,nt,nt,9.2,nt,-4.3
CCOC(=O)c1c(-c2ccc(C)o2)csc1NC(=O)CSc1nnnn1-c1ccccc1,0,0.2,80.5*,9.7,95.5*,-9.6
CC(/C=N/NC(=O)c1ccc(Br)cc1)=C\c1ccccc1,0.7,1,-0.7,18.4,29.6,-15.8
CCOc1ccc(NC(=O)CSc2nnc(C)n2CCCOC)cc1,0.9,0.7,26.8,-15.8,9.1,14.6
Cc1cc(=O)oc(C)c1C(=O)N1CCc2c([nH]c3ccccc23)C1C(C)C (centres undefined),0.8,0.5,50.4*,7.7,18.9,-10.0
CCOC(=O)C1=C(c2ccccc2)N2CCN=C2S1,nt,nt,nt,-20.1,nt,15.1
O=C(CCS(=O)(=O)c1ccccc1)Nc1nc2c(s1)COc1ccccc1-2,0.6,0.3,65.3*,-5.8,38.0,5.0
Cn1nnnc1SCC(=O)Nc1ccccc1Cc1ccccc1,0.4,0.4,55.4*,nt,57.8*,nt
Cc1ncc(S(=O)(=O)c2ccc(Cl)cc2)c(-c2ccccc2)n1,0.5,0.6,37.1,9.2,45.7,-11.8
